In PMC12864922, “TDP-43 directly inhibits mRNA accumulation in neurites through modulation of mRNA stability” one finds binding signal data, which are given here for four molecules.

The full ranking holds about 9,900 sequences; the median of “r (bound/input frequency ratio)” is about 0.7, and the highest 2% start at about 6.5. The list comes from a sample in which the highest values are over-represented; it also holds similar and randomly drawn sequences.

B1: ENSMUSG00000061578.1192|Ksr2 (ssRNA)
RNA: GGGAGUUCUACAGUCCGACGAUCGCUUCGAUAUCCGCAUGCUAUGUCUGCUUUUGUUUCUCCACCAUGCCCCCUGCCACCUCUUCUGACAGUGCUCAGAUUUAUCAGCCACCUGACCCACAGACCCAUAUGGACACACUAGAAAGCCCAUCCUAGGUCUUUCCAUGGUCUCUCACACCCCUGUCCCCGUCCCCUCCACCCCCCGGCAGCAUGCUUCACUCUAUGAAUGAGCCGCUGGGAUAUUGACAUGGAGAUGUGUUGAUGGAAAAAGCCUCCACACCCAACAUAACUCUCCAGAGAGAUACUCUUGCGGUCGCACUAGUGUGGAAUUCUCGGGUGUCAAGG
B2: ENSMUSG00000031028.410|Tub|118:122;252:256 (ssRNA)
RNA: GGGAGUUCUACAGUCCGACGAUCGCUUCGAUAUCCGCAUGCUAAGAUCCCUUACCCCUCAUCCCCUCUUCUUUUUGGUCCUUGGCUGGGUAGCAAAUUGGUGAGAAGAGCAGCCUAGUCUGUAAGAGUGCAGGGCAGCUGGAACCUUAGGCAGCUCCUCUCAUACCUACCGGCUCCACACCCUAACACUCUCCACCCUCUGCUCCAAACCAGUUCUUCUGCAGAGUGGUGAUGUUAGCUUCCCCAGCUCCUCUCCAAGUCUAGCUUUUUCUGUCCUUCUGGCUCCAAGGUGCUCACACACUGUCUCUUGCGGUCGCACUAGUGUGGAAUUCUCGGGUGUCAAGG
B3: ENSMUSG00000022095.49|Fam160b2 (ssRNA)
RNA: GGGAGUUCUACAGUCCGACGAUCGCUUCGAUAUCCGCAUGCUACCUUUUAGAGGAGCUAGAGGAUGGCCAGUGAGCGCCUAGAUGCUGCCCUGCAUGUGUUGCGUGACUAUCUCUGCUAUAUUGUGACCAGGGCCACAACAUGAGACAACUCCAGGGGCCAGGGAGAUGAACUGCUGUCUUUGAGGCUGGCUAAAAAAACAAUCCAGUCCAGAGAGAUGGGGAGGGGGGGAGCAAGAACCCUGUCUGUUACAUUAGGUAUCAUGGAAGCUGCUAAGACUCGGCAGGUUUCUCCGAGGCUUCACCUCUUGCGGUCGCACUAGUGUGGAAUUCUCGGGUGUCAAGG
B4: ENSMUSG00000029636.83|Wasf3|141:145 (ssRNA)
RNA: GGGAGUUCUACAGUCCGACGAUCGCUUCGAUAUCCGCAUGCUAACCAGUGGGUGAUACGUUUUCCUGUUUCUUCCCUUUGCAAAUUGAAUUCCAGGUAGAUAUGGUUGUAGAGGGGAAAGUUUAACAAAUCAGAAUGAAAUGUUUGUCUGUUUGCACACUGGGCCUGGUGGCCUCCAAGGAAAACACAACGAUCGUUUGCUUUCUCUAUCUUGGCGCUUGCAACCGAGAGCGGCCAUUUUUAUGAGGGGAGCCCUGUGGGUACUCAUGUGGAAAGUGCCCACUGACUUUGGCAGAUGGAGUUCCUCUUGCGGUCGCACUAGUGUGGAAUUCUCGGGUGUCAAGG

This experiment deals with TDP-43 (Homo sapiens, UniProt Q13148 1-414). The experiment is described as follows: RNA Bind-n-Seq with designed 260-mer pool; 25 mM Tris-HCl, 150 mM KCl, 3 mM MgCl2, BSA (printed 500 mg/mL), 20 units/mL SUPERase IN; pH not stated; 500 nM RNA pool, 1 h, 4 C; TDP-43 5, 50, 500 nM; high values mean tight binding. To be noted: protein: recombinant; tags: SBP (GST cleaved off with PreScission; pGEX-GST-SBP). In short, it runs like this: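 The incubation lasted 1 h at 4 °C and used 500 nM of an in vitro-transcribed 260-nt 3′ UTR oligo pool with recombinant SBP-tagged TDP-43 at 5, 50 or 500 nM immobilized on streptavidin beads. It took place in 25 mM Tris-HCl, 150 mM KCl, 3 mM MgCl2, BSA and SUPERase IN. Bound RNA was washed, eluted with biotin, converted to cDNA, PCR-amplified and sequenced to give R, each oligo's normalized abundance in the bound sample divided by that in input. Two independent protein batches provided the duplicates.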
Chain of TDP-43 (Q13148 whole entry): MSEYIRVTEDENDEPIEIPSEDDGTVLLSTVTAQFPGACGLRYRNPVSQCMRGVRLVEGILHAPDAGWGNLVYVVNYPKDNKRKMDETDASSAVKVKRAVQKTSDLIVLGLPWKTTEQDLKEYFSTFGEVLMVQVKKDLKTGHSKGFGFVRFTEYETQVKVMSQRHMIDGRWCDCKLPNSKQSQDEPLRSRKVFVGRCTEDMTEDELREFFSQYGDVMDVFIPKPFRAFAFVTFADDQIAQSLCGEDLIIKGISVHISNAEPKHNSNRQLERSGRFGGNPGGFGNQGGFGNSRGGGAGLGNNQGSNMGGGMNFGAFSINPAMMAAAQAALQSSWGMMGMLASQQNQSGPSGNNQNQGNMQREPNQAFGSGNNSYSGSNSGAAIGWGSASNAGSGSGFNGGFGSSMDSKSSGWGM
As to B1, the binding signal was 1.3 R (bound/input frequency ratio). Consider B2, for which the binding signal was 2.59 R (bound/input frequency ratio).

Turning to B3, the binding signal is 1.16 R (bound/input frequency ratio). In the case of B4, the binding signal was 1.97 R (bound/input frequency ratio).
